Results filed as inconclusive are left out. Calls of active or inactive are those of the source. Unless noted, the call rests on the fitted dose curve; in most records, active means well fitted curve in the direction sought with a large enough effect in the repeat runs; inconclusive means weak or mixed curves; inactive means no such curve, though single readings can be large; an effect the other way counts as inactive or inconclusive.
Legend:
[1] = qHTS assay to test for compound auto fluorescence at 535 nm (green) in HEK293 cells (AID 720680)
[2] = qHTS assay to test for compound auto fluorescence at 460 nm (blue) in HEK293 cell free culture (AID 720681)
Summary of the method: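 Blue fluorescence (Ex 405/Em 460 nm, triamterene-equivalent) was read immediately after pin transfer of compound or DMSO into medium (DMEM, 10% FBS) without cells.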

[3] = qHTS assay to test for compound auto fluorescence at 535 nm (green) in HEK293 cell free culture (AID 720682)
Summary of the method: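 Green-label autofluorescence (485 nm excitation, 535 nm emission) measured on compound added to cell-free culture medium (DMEM, 10% FBS). Output is expressed relative to fluorescein.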

[4] = qHTS assay to test for compound auto fluorescence at 590 nm (red) in HEK293 cell free culture (AID 720683)
Summary of the method: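 Red-channel autofluorescence of compounds in culture medium (DMEM, 10% FBS), no cells, measured at 540/590 nm. Rose Bengal sodium is the reference fluorophore for equivalence.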

[5] = qHTS assay to test for compound auto fluorescence at 590 nm (red) in HepG2 cell free culture (AID 720684)
Summary of the method: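 Cell-free; medium MEM + 10% FBS; compound or DMSO added by pintool; read Ex 540/Em 590 nm; Rose Bengal sodium as red reference fluorophore.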

[6] = qHTS assay to test for compound auto fluorescence at 460 nm (blue) in HepG2 cell free culture (AID 720685)
Summary of the method: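 Cell-free plates of MEM plus 10% FBS received 23 nL compound or DMSO vehicle; blue-channel (405/460 nm) intensity scored against triamterene as reference fluorophore.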

[7] = qHTS assay to test for compound auto fluorescence at 535 nm (green) in HepG2 cell free culture (AID 720686)
[8] = qHTS assay to test for compound auto fluorescence at 460 nm (blue) in HepG2 cells (AID 720687)
Summary of the method: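 Blue-channel autofluorescence (Ex/Em 405/460 nm, triamterene-equivalent) was measured after 1 hr compound exposure at 37 C, 5% CO2. Cells were HepG2, plated overnight at 37 C in MEM plus 10% FBS.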

[9] = target: Glucocorticoid receptor (Homo sapiens) (UniProt P04150); test: qHTS assay to identify small molecule agonists of the glucocorticoid receptor (GR) signaling pathway (AID 720691; active means well fitted activation curve with a large enough effect in the signal ratio in the repeat runs, not every such curve was filed as active; the % refers to the signal ratio)
Summary of the method: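 HeLa GR-bla reporter line; cells pre-incubated 4 h, compound in DMSO 18 h at 37 C; LiveBLAzer B/G FRET substrate 2 h RT; fluorescence intensity read-out.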

[10] = target: Glucocorticoid receptor (Homo sapiens) (UniProt P04150); test: qHTS assay to identify small molecule antagonists of the glucocorticoid receptor (GR) signaling pathway (AID 720692; active means well fitted inhibition curve with a large enough effect in the signal ratio in the repeat runs, not every such curve was filed as active; the % refers to the signal ratio)
Summary of the method: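 Read-out: beta-lactamase FRET substrate fluorescence, 2 h at room temperature, in HeLa cells stably carrying a GRE-driven bla reporter. Compounds were co-incubated with 5 nM dexamethasone agonist (final) for 18 h at 37 C.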

[11] = qHTS assay to identify small molecule antagonists of the glucocorticoid receptor (GR) signaling pathway - cell viability counter screen (AID 720693); further: nearly all actives have a fitted effect of over 55% in size
[12] = qHTS assay for identifying genotoxic compounds that show differential cytotoxicity against isogenic chicken DT40 cell lines with known DNA damage response pathways - wild type cell line (AID 743012); further: nearly all actives have a fitted effect of over 60% in size
Summary of the method: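 CellTiter-Glo luminescence readout of viability in wild type DT40 cells after 40 h compound exposure at 37 C/5% CO2; 300 cells/well; reagent incubated 30 min at room temperature before reading.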

[13] = qHTS assay for identifying genotoxic compounds that show differential cytotoxicity against isogenic chicken DT40 cell lines with known DNA damage response pathways - Rev3 mutant cell line (AID 743014); further: nearly all actives have a fitted effect of over 55% in size
[14] = qHTS assay for identifying genotoxic compounds that show differential cytotoxicity against isogenic chicken DT40 cell lines with known DNA damage response pathways - Rad54/Ku70 mutant cell line (AID 743015); further: nearly all actives have a fitted effect of over 60% in size
[15] = qHTS assay to identify small molecule antagonists of the androgen receptor (AR) signaling pathway - cell viability counter screen (AID 743033; further: nearly all actives have a fitted effect of over 45% in size)
[16] = qHTS assay to identify small molecule antagonists of the androgen receptor (AR) signaling pathway using the MDA cell line - cell viability counter screen (AID 743041; further: nearly all actives have a fitted effect of over 45% in size)
Summary of the method: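 Viability read by CellTiter-Fluor fluorescence in the same wells as the antagonist screen, added after 15.5 h of a 16 h, 37C exposure. Human breast carcinoma MDA-kb2 AR-luc cells, compounds co-dosed with agonist R1881.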

[17] = target: Androgen receptor (Homo sapiens) (UniProt P10275); test: qHTS assay to identify small molecule antagonists of the androgen receptor (AR) signaling pathway (AID 743035; active means well fitted inhibition curve with a large enough effect in the signal ratio in the repeat runs, not every such curve was filed as active; the % refers to the signal ratio)
Summary of the method: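 AR-bla HEK293 reporter cells; 4 h settle at 37C/5% CO2; compound + R1881 agonist, 16 h at 37C; LiveBLAzer B/G FRET substrate 2 h RT; fluorescence intensity read. qHTS format.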

[18] = target: Androgen receptor (Homo sapiens) (UniProt P10275); test: qHTS assay to identify small molecule agonists of the androgen receptor (AR) signaling pathway using the MDA cell line (AID 743040; further: nearly all actives have a fitted effect of over 20% in size)
Summary of the method: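 Luciferase agonist assay: 16 h compound exposure at 37C without CO2 in MDA-kb2 AR-luc cells, whose MMTV promoter responds to both AR and GR. Luminescence measured after 30 min room-temperature incubation with ONE-Glo.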

[19] = target: Androgen receptor (Homo sapiens) (UniProt P10275); test: qHTS assay to identify small molecule antagonists of the androgen receptor (AR) signaling pathway using the MDA cell line (AID 743042; further: nearly all actives have a fitted effect of over 55% in size)
Summary of the method: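 Antagonist mode: compounds plus R1881 agonist added to MDA-kb2 AR-luc cells, incubated 16 h at 37C. Luciferase reporter luminescence quantified, with multiplexed CellTiter-Fluor readout for cell viability.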

[20] = target: Androgen receptor (Homo sapiens) (UniProt P10275); test: qHTS assay to identify small molecule agonists of the androgen receptor (AR) signaling pathway (AID 743036; active means well fitted activation curve with a large enough effect in the signal ratio in the repeat runs, with a control signal flat, not every such curve was filed as active; the % refers to the signal ratio)
Summary of the method: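 AR-UAS-bla HEK293 cells, plated 4 h before dosing, were treated with compound for 16 h at 37C. beta-Lactamase reporter read after 2 h with LiveBLAzer B/G FRET substrate at room temperature.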
On the % scale 0 is the no-effect control and ±100 the full control effect.

Glucocorticoid receptor (Homo sapiens), sequence (P04150 whole entry, looked up): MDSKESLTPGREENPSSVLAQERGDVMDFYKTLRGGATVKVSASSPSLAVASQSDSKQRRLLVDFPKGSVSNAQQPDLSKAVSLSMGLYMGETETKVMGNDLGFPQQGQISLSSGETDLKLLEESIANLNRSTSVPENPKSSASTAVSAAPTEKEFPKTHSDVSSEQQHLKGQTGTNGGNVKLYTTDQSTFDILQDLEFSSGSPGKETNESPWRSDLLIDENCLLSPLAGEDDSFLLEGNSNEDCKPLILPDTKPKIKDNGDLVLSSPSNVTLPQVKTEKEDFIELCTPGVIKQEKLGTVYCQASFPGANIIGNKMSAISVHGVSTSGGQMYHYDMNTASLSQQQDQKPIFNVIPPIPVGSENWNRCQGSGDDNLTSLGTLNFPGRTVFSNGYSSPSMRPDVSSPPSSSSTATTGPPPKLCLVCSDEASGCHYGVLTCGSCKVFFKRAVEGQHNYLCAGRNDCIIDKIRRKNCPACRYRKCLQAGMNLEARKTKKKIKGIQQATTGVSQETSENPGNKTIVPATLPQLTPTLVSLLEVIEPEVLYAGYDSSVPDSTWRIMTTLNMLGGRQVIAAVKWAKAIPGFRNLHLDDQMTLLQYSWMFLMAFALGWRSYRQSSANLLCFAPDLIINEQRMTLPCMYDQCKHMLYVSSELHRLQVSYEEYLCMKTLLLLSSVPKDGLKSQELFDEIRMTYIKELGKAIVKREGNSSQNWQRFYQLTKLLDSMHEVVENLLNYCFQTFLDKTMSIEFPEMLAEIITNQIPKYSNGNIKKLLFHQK
Androgen receptor (Homo sapiens), sequence (P10275 whole entry, looked up): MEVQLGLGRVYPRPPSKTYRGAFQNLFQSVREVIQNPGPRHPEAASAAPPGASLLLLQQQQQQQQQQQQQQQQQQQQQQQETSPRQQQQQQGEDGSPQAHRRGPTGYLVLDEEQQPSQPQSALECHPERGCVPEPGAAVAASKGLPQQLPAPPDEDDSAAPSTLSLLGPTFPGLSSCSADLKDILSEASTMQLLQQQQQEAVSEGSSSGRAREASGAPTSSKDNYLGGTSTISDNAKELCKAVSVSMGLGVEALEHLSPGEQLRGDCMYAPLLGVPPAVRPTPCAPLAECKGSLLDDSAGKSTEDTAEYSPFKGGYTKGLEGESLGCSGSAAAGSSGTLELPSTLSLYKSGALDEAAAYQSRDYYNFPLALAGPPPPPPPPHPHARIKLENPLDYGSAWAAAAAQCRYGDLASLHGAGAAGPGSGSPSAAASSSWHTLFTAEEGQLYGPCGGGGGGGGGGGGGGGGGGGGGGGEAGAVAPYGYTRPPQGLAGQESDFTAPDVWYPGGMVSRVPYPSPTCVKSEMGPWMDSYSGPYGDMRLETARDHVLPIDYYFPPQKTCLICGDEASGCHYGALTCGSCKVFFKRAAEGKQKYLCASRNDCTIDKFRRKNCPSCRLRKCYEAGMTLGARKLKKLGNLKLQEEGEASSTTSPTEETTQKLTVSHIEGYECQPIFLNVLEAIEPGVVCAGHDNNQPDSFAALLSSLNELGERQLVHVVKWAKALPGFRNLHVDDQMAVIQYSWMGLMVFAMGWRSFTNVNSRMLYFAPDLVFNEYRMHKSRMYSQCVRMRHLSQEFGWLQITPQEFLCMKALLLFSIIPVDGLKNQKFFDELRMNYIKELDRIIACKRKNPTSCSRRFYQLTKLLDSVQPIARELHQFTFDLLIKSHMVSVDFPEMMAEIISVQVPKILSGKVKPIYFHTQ

C=C(C)C(=O)OC1CC(C)CC(C)(C)C1 (stereo not given)
inactive: outcome [1] | outcome [2] | outcome [3] | outcome [4] | outcome [5] | outcome [6] | outcome [7] | outcome [8] | Potency [9] | outcome [10] | Potency [11] | Potency [12] | Potency [13] | Potency [14] | outcome [15] | outcome [16]

Cc1cccc(NC(=S)N(C)C)c1
inactive: outcome [1] | outcome [2] | outcome [3] | outcome [4] | outcome [5] | outcome [6] | outcome [7] | outcome [8] | Potency [9] | outcome [10] | Potency [11] | Potency [12] | Potency [13] | Potency [14] | outcome [15] | outcome [16]

C[C@H](CCC(=O)NCC(=O)O)[C@H]1CC[C@H]2[C@@H]3[C@H](O)C[C@@H]4C[C@H](O)CC[C@]4(C)[C@H]3C[C@H](O)[C@]12C
inactive: outcome [1] | outcome [2] | outcome [3] | outcome [4] | outcome [5] | outcome [6] | outcome [7] | outcome [8] | Potency [9] | outcome [10] | Potency [11] | Potency [12] | Potency [13] | Potency [14] | outcome [15] | outcome [16]

CCCCCCCCCCCCC
inactive: outcome [1] | outcome [2] | outcome [3] | outcome [4] | outcome [5] | outcome [6] | outcome [7] | outcome [8] | Potency [9] | outcome [10] | Potency [11] | Potency [12] | Potency [13] | Potency [14] | outcome [16]

CC1(N)CCC(C(C)(C)N)CC1 (stereo not given)
inactive: outcome [1] | outcome [2] | outcome [3] | outcome [4] | outcome [5] | outcome [6] | outcome [7] | outcome [8] | Potency [9] | outcome [10] | Potency [11] | Potency [12] | Potency [13] | Potency [14] | outcome [15] | outcome [16]

O=C(O)C(=O)Nc1cccc(-c2nn[nH]n2)c1
inactive: outcome [1] | outcome [2] | outcome [3] | outcome [4] | outcome [5] | outcome [6] | outcome [7] | outcome [8] | Potency [9] | outcome [10] | Potency [11] | Potency [12] | Potency [13] | Potency [14] | outcome [15] | outcome [16]

CCCCCCCC[Si](OCC)(OCC)OCC
inactive: outcome [1] | outcome [2] | outcome [3] | outcome [4] | outcome [5] | outcome [6] | outcome [7] | outcome [8] | Potency [9] | outcome [10] | Potency [11] | Potency [12] | Potency [13] | Potency [14] | outcome [15]

CCCO
inactive: outcome [1] | outcome [2] | outcome [3] | outcome [4] | outcome [5] | outcome [6] | outcome [7] | outcome [8] | Potency [9] | outcome [10] | Potency [11] | Potency [12] | Potency [13] | Potency [14] | outcome [15] | outcome [16]

CN=C(NC#N)NCCSCc1csc(N=C(N)N)n1
inactive: outcome [1] | outcome [2] | outcome [3] | outcome [4] | outcome [5] | outcome [6] | outcome [7] | outcome [8] | Potency [9] | outcome [10] | Potency [11] | Potency [12] | Potency [13] | Potency [14] | outcome [15] | outcome [16]

CC(C)(c1ccc(Oc2ccc3c(c2)C(=O)OC3=O)cc1)c1ccc(Oc2ccc3c(c2)C(=O)OC3=O)cc1
inactive: outcome [1] | outcome [2] | outcome [3] | outcome [4] | outcome [5] | outcome [6] | outcome [7] | outcome [8] | Potency [9] | outcome [10] | Potency [11] | Potency [12] | Potency [13] | Potency [14] | outcome [15] | outcome [16]

O=C(COCCOCCOCC(=O)Nc1c(I)cc(I)c(C(=O)O)c1I)Nc1c(I)cc(I)c(C(=O)O)c1I
inactive: outcome [1] | outcome [2] | outcome [3] | outcome [4] | outcome [5] | outcome [6] | outcome [7] | outcome [8] | Potency [9] | outcome [10] | Potency [11] | Potency [12] | Potency [13] | Potency [14] | outcome [15] | outcome [16]

NC(=O)NNC(N)=O
inactive: outcome [1] | outcome [2] | outcome [3] | outcome [4] | outcome [5] | outcome [6] | outcome [7] | outcome [8] | Potency [9] | outcome [10] | Potency [11] | Potency [12] | Potency [13] | Potency [14] | outcome [15] | outcome [16]

Nc1cc(S(=O)(=O)O)ccc1S(=O)(=O)O
inactive: outcome [1] | outcome [2] | outcome [3] | outcome [4] | outcome [5] | outcome [6] | outcome [7] | outcome [8] | Potency [9] | outcome [10] | Potency [11] | Potency [12] | Potency [13] | Potency [14] | outcome [16]

C[C@H](CCC(=O)O)[C@H]1CC[C@H]2[C@@H]3[C@H](O)C[C@@H]4C[C@H](O)CC[C@]4(C)[C@H]3C[C@H](O)[C@]12C
inactive: outcome [1] | outcome [2] | outcome [3] | outcome [4] | outcome [5] | outcome [6] | outcome [7] | outcome [8] | Potency [9] | outcome [10] | Potency [11] | Potency [12] | Potency [13] | Potency [14] | outcome [15] | outcome [16]

Cc1ncc([N+](=O)[O-])n1CC(O)CCl (stereo not given)
inactive: fluorescence, % of fluorescein [1] -0.0185% [at 18.6 µM] | fluorescence, % of fluorescent control [2] -0.008% [at 18.6 µM] | activity change [3] 0.017% [at 18.6 µM] | fluorescence, % of fluorescent control [4] -0.0564% [at 18.6 µM] | fluorescence, % of Rose Bengal [5] 0.0054% [at 18.6 µM] | fluorescence, % of fluorescent control [6] -0.0905% [at 18.6 µM] | fluorescence, % of fluorescein control [7] -0.0146% [at 18.6 µM] | fluorescence, % of fluorescent control [8] -0.0428% [at 18.6 µM] | Potency [9] | outcome [10] | Potency [11] | Potency [12] | Potency [13] | Potency [14] | outcome [15] | Potency [17] | outcome [18] | outcome [16] | outcome [19]

COc1ccc(/C=N/NC(=O)c2ccncc2)cc1OC
inactive: outcome [1] | outcome [2] | outcome [3] | outcome [4] | outcome [5] | outcome [6] | outcome [7] | outcome [8] | Potency [9] | outcome [10] | Potency [11] | Potency [12] | Potency [13] | Potency [14] | outcome [15] | Potency [17] | outcome [20] | outcome [18] | outcome [16] | outcome [19]

— PubChem BioAssay (Tox21)
